According to PubChem BioAssay AID1851 (National Center for Advancing Translational Sciences (NCATS), 2009):
The campaign covered roughly 16,000 compounds. About 5,100 (32%) were called active. Inconclusive results (about 25%) are left out. Calls follow the shape of the dose curve; as a rule, active = well fitted curve in the direction sought with a large enough effect; inconclusive = small, poorly fitted or top-dose-only effect, or effect the other way; inactive = no such curve, though single readings can be large or run the other way. The list shows a part of the results. Square brackets hold non-standard residues; d marks the D form. Peptide text beside a SMILES is read from it. * marks the point of attachment. ξ: configuration not given here. Cbz = O=C(OCc1ccccc1)*; PhAc = O=C(Cc1ccccc1)*; OBn = c1ccc(CO*)cc1; ξA = CC(N)C(=O)O

Target: Cytochrome P450 3A4 (Homo sapiens) (UniProt P08684)
Sequence (P08684 whole entry, looked up): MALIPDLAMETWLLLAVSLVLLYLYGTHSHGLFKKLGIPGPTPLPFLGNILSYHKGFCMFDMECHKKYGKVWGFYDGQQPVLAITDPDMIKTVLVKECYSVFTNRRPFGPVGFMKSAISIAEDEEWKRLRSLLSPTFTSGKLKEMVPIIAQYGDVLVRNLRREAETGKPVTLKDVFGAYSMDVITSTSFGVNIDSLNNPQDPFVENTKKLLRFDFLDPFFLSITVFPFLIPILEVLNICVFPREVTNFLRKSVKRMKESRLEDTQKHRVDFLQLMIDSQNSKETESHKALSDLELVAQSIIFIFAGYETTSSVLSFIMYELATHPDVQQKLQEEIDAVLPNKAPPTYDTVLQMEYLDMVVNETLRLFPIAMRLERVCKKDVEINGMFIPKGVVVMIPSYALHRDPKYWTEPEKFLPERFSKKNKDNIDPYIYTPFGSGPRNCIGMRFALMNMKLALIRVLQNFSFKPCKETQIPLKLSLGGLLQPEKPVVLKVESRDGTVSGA
Test: Cytochrome panel assay with activity outcomes
Settings: recombinant CYP, pro-luciferin dealkylation, luminescence, p450-cyp3a4; series mostly up to 57.1 µM
% is scaled to controls: 0 for no effect and ±100 for the full control effect.

activity, negative = inhibition, inactive:
Clc1ccc(CSc2ncnc3c2ncn3[C@@H]2CCCCO2)cc1 11.8% [at 11.4 µM]
NCC(=O)Nc1ccccc1 -12.7% [at 11.4 µM]
Nc1c(N=Nc2cccc(Cl)c2)c(=O)[nH]n1-c1ccccc1 -21.9% [at 2.29 µM]
CCCCOC(=O)Nc1ccccc1C(=O)OC 20.6% [at 11.4 µM]
CCOC(=O)N/N=C1/C[C@@H](O)[C@@H](O)[C@@H]2[C@@H]3C(=O)N(c4cccc(Oc5ccccc5)c4)C(=O)[C@H]3CC[C@H]12 -29.2% [at 11.4 µM]
CC[C@@H](Nc1ncnc2nc[nH]c12)C(=O)O -5.2% [at 11.4 µM]
Clc1ccc2c(NCCNc3ccnc4cc(Cl)ccc34)ccnc2c1 4.32% [at 11.4 µM]
O=C(O)COc1c(Cl)cc(Cl)c2cccnc12 -9.36% [at 11.4 µM]
O=S(=O)(O)c1ccc2c(N=Nc3cccc4ccccc34)c(O)c(S(=O)(=O)O)cc2c1 5.97% [at 11.4 µM]
OC[C@@H](O)[C@@H](O)[C@@H](O)[C@@H](O)c1nc2ccc(Cl)cc2[nH]1 -5.7% [at 11.4 µM]
Cc1ccc2nc(-c3ccc(NC(=O)c4ccc(N)cc4)c(S(=O)(=O)O)c3)sc2c1 -13.7% [at 11.4 µM]
CO[C@H]1COC(=O)CCC[C@H](C)[C@H](OC)COC(=O)C/C=C\[C@@H]1C -29.6% [at 11.4 µM]
OC[C@@H]1O[C@H](n2cnc3c(/C=C(\O)c4ccccc4)ncnc32)[C@H](O)[C@@H]1O -15.3% [at 11.4 µM]
Nc1cccc2cc(S(=O)(=O)Nc3ccc(C(=O)O)cc3)ccc12 -7.54% [at 11.4 µM]
COC(=O)CNC(=O)C(C)NC(=O)CNC(=O)OCc1ccccc1 (stereo not drawn) (Cbz-Gly-[ξA]-Gly-OMe) -0.615% [at 2.29 µM]
CC(=O)N[C@@H]1CONC1=O -3.29% [at 11.4 µM]
Cn1c(C(=O)O)c(CC(=O)NCC2COc3ccccc3O2)c2ccccc21 (configuration not stated) -8.31% [at 11.4 µM]
O=C(O)[C@@H]1[C@H](C(=O)O)[C@H]2C(=O)C=C[C@H]1N2Cc1ccccc1 -7.47% [at 11.4 µM]
O=C(CSc1ccc(Cl)cc1)Nc1cccc(NC(=O)c2ccco2)c1 -17.5% [at 11.4 µM]

AC50, inactive:
COC(=O)N1CCC2(CC1)CN(C(=O)Nc1ccccc1)C2
COc1ccc(C2=NOC(C(=O)NCc3ccco3)C2)cc1OC (configuration not stated)
CCCS(=O)(=O)N1CCCC(C(=O)N2CCN(C(=O)OCC)CC2)C1 (configuration not stated)
COCCSc1nnc(NC(=O)C(C)(C)C)s1
CCOc1cc2c(C)cc(=O)oc2cc1Cl
Cc1cc(C)c2c(N=NN(C)C)[nH]nc2n1
CCOC(=O)c1[nH]c(C(=O)O)c(CCC(=O)OC)c1C
O=C1OC2CC3CC1CC(O)(C3)C2 (configuration not stated)
O=c1c(-c2ccc(F)cc2)nc2cnc(Nc3ccccc3)nc2n1Cc1cccs1
CC(C)Nc1cc(C(F)(F)F)nc(-c2ccccn2)n1
COC(=O)c1nn(C23CC4CC(CC(C4)C2)C3)c2c1C(=O)N(c1ccc(F)cc1)C2=O
Oc1cc(O)c2c(c1)O[C@H](c1ccc(O)c(O)c1)[C@H](O)C2
Cc1ccc(C)c(/C(O)=C2\C(=O)C(=O)N(Cc3cccnc3)C2c2cccnc2)c1 (configuration not stated)
Cc1nn2c([nH]c(=O)c3ccccc32)c1C=O
COCCNc1ncnc2ccc(-c3ccoc3)cc12
CN(C)C(N)=NCCC[C@H](N)C(=O)O
C=CCNC(=S)N/N=C/c1ccc(OCc2ccccc2)cc1
O=C1NCN(c2ccccc2)C12CCN(CCCC(c1ccc(F)cc1)c1ccc(F)cc1)CC2
Cc1nnc(NC(=O)CCC(=O)NCc2cccs2)s1
O=C1/C(=C\c2ccc(Br)o2)SC(=Nc2ccccc2)N1c1ccccc1
CC(=O)SCC[N+](C)(C)C
CC(=O)N1CCC2(CC1)CCN(c1ccccn1)CC2
Cc1cc(NC(=O)CN2C(=O)NC(C)(c3ccc(OC(F)F)cc3)C2=O)no1 (configuration not stated)
Cc1ccnc(NS(=O)(=O)c2ccc(N)cc2)n1
Cc1ccccc1NC(=S)NN1CCN(C)CC1
COc1ccc2c(CC(=O)NCC3CCC(C(=O)O)CC3)cc(=O)oc2c1 (configuration not stated)
COc1ccc(CNC(=O)C2CC(c3ccc(OC)cc3)=NO2)cc1 (configuration not stated)
COc1cccc(C(=O)n2c(SC)nc3cc4c(cc32)OCCO4)c1
CCc1c(C)sc(NC(=O)OC)c1C(N)=O
CC(C)(Oc1ccc([C@@H]2CC2(Cl)Cl)cc1)C(=O)O
COc1ccc(NC(=O)N2CC3(CCN(S(C)(=O)=O)CC3)C2)cc1
O=C(CNC(=O)Cc1ccccc1)NCC(=O)OCc1ccccc1 (PhAc-Gly-Gly-OBn)
O=C(O)CN(CCN(CC(=O)O)CC(=O)O)CCN(CC(=O)O)CC(=O)O
CCc1nn(C)c(-c2n[nH]c(=S)n2N)c1Cl

AC50, active:
O=C(NCCC1=CCCCC1)C1CCCN(c2nc3ccccc3o2)C1 (configuration not stated) 12.6 µM
Cc1ccn2c(NC(=O)c3ccccc3)c(-c3cccs3)nc2c1 7.94 µM
CCCn1c(-c2cccs2)nc2nc3ccccc3nc21 10 µM
COc1ccc(-c2cnnn2-c2ccc(NC(=O)c3ccco3)cc2)cc1OC 1 µM
O=C(Nc1cccc2[nH]ncc12)c1ccc(F)cc1 15.8 µM
O=C(Nc1ccc(Cl)cc1Cl)c1cccc(N2C(=O)C=CC2=O)c1 1.26 µM
COc1ccc2oc(-c3ccc(C)c(NC(=O)c4ccc(N5CCOCC5)c([N+](=O)[O-])c4)c3)nc2c1 6.31 µM
CCC(CC)C(=O)Nc1cccc(/C(C)=N/NC(=O)c2c(Br)cnn2C)c1 14.1 µM
CCCC[C@@H]1C[C@H]1C(NC(=O)c1ccccc1)c1ccccc1 (some centres not stated) 12.6 µM
COc1ccc(C(=O)NCc2ccc(-c3nc4ccccc4s3)cc2)cc1 2.51 µM
CCC(C)NC(=O)CCS(=O)(=O)c1ccc(Br)s1 (configuration not stated) 0.891 µM
CCOC(=O)c1oc2ccccc2c1NC(=O)c1ccc2c(c1)OCO2 2.24 µM
Cc1cc(NC(=O)Nc2ccc(N(C)C)cc2)c2cc(F)cc(F)c2n1 6.31 µM
c1cncc(-c2cncnc2-n2ccnc2)c1 7.94 µM
COc1cc2cc(CN(CCCO)S(=O)(=O)c3ccccc3Cl)c(=O)[nH]c2cc1OC 14.1 µM
CCCCNC(=S)NNC(=O)CCn1nc(C)c(Br)c1C 4.47 µM
CN1CCN(c2ncc3nc(-c4cn(C)c5ccccc45)c(=O)n(CCc4ccccc4)c3n2)CC1 15.8 µM
COc1ccc(CCNC(=O)c2ccccc2NC(=O)c2ccco2)cc1OC 7.08 µM
Cc1ccc(OCC(=O)Nc2ccccc2-c2ccccc2)cc1 20 µM
Cn1c(Sc2ccc(-c3cccnc3)n2C)ccc1-c1cccnc1 0.631 µM
CCOC(=O)N1CCC(NC(=O)CSCc2cnn(-c3ccccc3)c2-n2cccc2)CC1 12.6 µM
Clc1ccc(CSc2nccn2Cc2ccccc2)cc1 7.08 µM
O=C(C(Cc1ccccc1)N1C(=O)C2C3CCC(C3)C2C1=O)N1CCCCC1 (configuration not stated) 12.6 µM
CNCCCCCCCCSc1nc(C(C)C)ccc1C(=O)c1cccs1 2.51 µM
CC(=O)OC[C@@H]1O[C@@H](O/N=C2/C[C@@H](O)[C@@H](O)[C@@H]3[C@@H]4C(=O)N(Cc5ccc6c(c5)OCO6)C(=O)[C@H]4CC[C@H]23)[C@H](OC(C)=O)[C@H](OC(C)=O)[C@@H]1OC(C)=O 5.01 µM
O=C(Nc1ccc(-n2nncc2-c2ccco2)cc1)c1ccc(F)cc1 0.708 µM
Cc1ccc2c(c1)N(CC(=O)NC1CCCc3ccccc31)C(=O)CO2 (configuration not stated) 7.08 µM
CN(C)c1ccc(-c2cncnc2Nc2ccccc2)cc1 0.631 µM
COc1ccc(C2CC(C(F)(F)F)n3nc(C(=O)N(C)Cc4cn(C)nc4C)c(Cl)c3N2)cc1 (configuration not stated) 2.51 µM
O=C(COc1ccc2ccccc2c1)Nc1ccc(Cc2ccncc2)cc1 0.708 µM
Cc1cccc(/C(N)=N/OC(=O)CCCN2C(=O)c3ccccc3C2=O)c1 4.47 µM
CC(=O)Oc1ccc2ccccc2c1C(NC(=O)Cc1ccccc1)c1ccc(Cl)cc1 (configuration not stated) 8.91 µM
CCOC(=O)CCCNC(=O)c1cncc(Br)c1 14.1 µM
COc1ccc(-c2nc3cnc(N4CCNCC4)nc3n(Cc3cccc(OC)c3)c2=O)cc1 15.8 µM
CC12c3ccccc3C(c3ccccc31)C1C(=O)N(Cc3cccnc3)C(=O)C12 (configuration not stated) 1.58 µM
O=C(CCS(=O)(=O)c1cccs1)N1CCN(c2ccc(F)cc2)CC1 12.6 µM
COc1ccc2[nH]cc(CCNc3ncncc3-c3ccccc3C)c2c1 0.316 µM
COc1ccc([C@@H](Nc2ncccn2)c2cc3c(cc2O)OCO3)cc1 2.51 µM
COc1ccc([C@@H](C)c2cc3c(cc2O)OCO3)cc1 2.51 µM
